The values that follow come from PubChem BioAssay (NCATS).

For test [1], the target named is Hexokinase-4 (Homo sapiens) + Glucokinase regulatory protein (Homo sapiens) (UniProt P35557+Q14397). Put plainly: qHTS assay for inhibitors of recombinant human GCK-GKRP interaction: HTRF assay (AID 743207).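 Note: 0% = DMSO with GCK present and -100% = DMSO wells lacking GCK.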 An outline of the steps:
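Steps: dispense GCK–GKRP complex (5 nM each, GST- and FLAG-tagged) with 2 uM S6P; pin in compounds; add XL665/Eu-cryptate-labelled antibodies; incubate 60 min at room temperature; read time-resolved FRET at 665 and 615 nm.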

The nature of test [2]: qHTS Assay for Identifying Gametocytocidal Compounds (AID 743244).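 For max response: % is set by controls: 0 for no effect and ±100 for the full control effect; actives lower the fluorescent signal which means gametocytes are killed.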 Note: potency is the fitted concentration of half-maximal effect. The settings on record: P. falciparum 3D7 stage III-V gametocytes, alamarBlue, 72 h; max response: stronger effect = lower value. A digest of the protocol: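 In this qHTS viability screen, late-stage 3D7 gametocytes are incubated with compound for 72 h, then with alamarBlue for 24 h; reduced resorufin fluorescence marks killing.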
(Quantitative high-throughput screening tests each substance at several concentrations.)

Test [3] is described as follows: qHTS profiling of the MIPE4 collection as inhibitors of Plasmodium falciparum (3D7) proliferation (AID 743344; call rule not given here). The conditions noted are these: P. falciparum 3D7 in erythrocytes, SYBR Green DNA fluorescence, 72 h; at 28.5 µM (top of the series) unless noted. An outline of the steps: (§1)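 Erythrocytes infected with P. falciparum (0.3% parasitemia, 2.5% hematocrit) incubated with compounds 72 h at 37 C, 5% CO2. Lysis with saponin/Triton buffer containing SYBR Green I, overnight at room temperature in the dark; DNA fluorescence (485/535 nm) normalised to 0.29 uM artemisinin and DMSO.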

The nature of test [4]: qHTS profiling of the MIPE4 collection as inhibitors of Plasmodium falciparum (DD2) proliferation (AID 743345; call rule not given here). The conditions noted are these: P. falciparum Dd2 in erythrocytes, SYBR Green DNA, 72 h; at 28.5 µM (top of the series) unless noted. An outline of the steps:
as §1

Test [5] in a line: qHTS profiling of the MIPE4 collection as inhibitors of Plasmodium falciparum (DD2) proliferation (Rep 2) (AID 743346; call rule not given here). The conditions noted are these: P. falciparum Dd2 in erythrocytes, SYBR Green DNA, 72 h; at 28.5 µM (top of the series) unless noted. An outline of the steps:
as §1

The nature of test [6]: High-throughput drug toxicity screening in the BPDCN cell line Gen2.2 (AID 1224824; call rule not given here;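 note: cells exposed to compounds for 48 h before reading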). The conditions noted are these: Gen2.2 BPDCN cells; at 45.8 µM (top of the series) unless noted. A digest of the protocol: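 Gen2.2, 500 cells/well, phenol red-free RPMI/10% FBS/Pen-Strep; 48 h cpd, 37 °C/5% CO2; CTG lum, 15 min RT. Norm: DMSO = 100%, bortezomib 9.2 uM final = 0%.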
Test [7] can be described thus: High-throughput drug toxicity screening in the BPDCN cell line Cal-1 (AID 1224825; call rule not given here). The conditions noted are these: Cal-1 BPDCN cell viability, qHTS; at 45.8 µM (top of the series) unless noted. A digest of the protocol:
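500 Cal-1 cells/well, RPMI + glutamine + 10% FBS (phenol red-free); cpd added by pin tool; 48 h, 37C, 5% CO2; CTG 15 min RT, lumi read. Normalised: DMSO 100%, bortezomib 9.2 uM 0%.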

A short description of test [8]: qHTS assay for measurement of the activity of small molecule inhibitors on Zika virus induced Caspase-3 activity in human iPSC derived neural progenitor cells (hNPCs) (AID 1224857). Note: nearly all actives have a fitted effect of over 65% in size. Note: potency is the fitted concentration of half-maximal effect. An outline of the steps: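 In medium with heparin 2 ug/ml and cyclopamine 2 uM, hNPCs (350 cells/well) received compound for one hour and then Zika virus at 2 FFU/cell; caspase activity was measured by Caspase-Glo 3/7 luminescence 6 h post-infection.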

Test [9] is described as follows: qHTS assay for measurement of the activity of small molecule inhibitors on Zika virus induced Caspase-3 activity in human astrocytoma cells (AID 1224859).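 Note: plate controls were ZIKV-infected untreated cells for no effect and uninfected cells for full effect.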 A digest of the protocol:
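A cell-based luminescent caspase-3/7 assay used SNB-19 cells infected with ZIKV (2 FFU/cell) for 6 h following 1 h compound pretreatment.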

A short description of test [10]: qHTS Screen of the MIPE 4.0 Collection Against Ewings Sarcoma (RDES) (AID 1259252). Note: nearly all actives have a fitted effect of over 35% in size. Note: potency is the fitted concentration of half-maximal effect. An outline of the steps:
(§2)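 CellTiter-Glo luminescence after 48 h compound exposure (titration) gave viability; percent activity used DMSO-treated cells as no inhibition and medium-only wells as full inhibition. Cells grown in RPMI/5% FBS, dosed 4 h post-seeding.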

Test [11] is described as follows: qHTS Screen of the MIPE 4.0 Collection Against Ewings Sarcoma (TC71) (AID 1259253). Note: nearly all actives have a fitted effect of over 40% in size. Note: potency is the fitted concentration of half-maximal effect. An outline of the steps:
as §2

Test [12] can be described thus: qHTS Screen of the MIPE 4.0 Collection Against Ewings Sarcoma (EW8) (AID 1259255).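 For viability: 100% = DMSO-treated cells and 0% = medium-only wells without cells.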 Note: nearly all actives have a fitted effect of over 35% in size. Note: potency is the fitted concentration of half-maximal effect. A digest of the protocol: as §2
Test [13] can be described thus: qHTS profiling of the MIPE4 collection as inhibitors of Plasmodium falciparum (HB3) proliferation (AID 743347; call rule not given here;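 note: plate controls were DMSO vehicle wells for no effect and artemisinin wells for full effect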). The settings on record: P. falciparum HB3 in erythrocytes, SYBR Green DNA, 72 h; at 28.5 µM (top of the series) unless noted. An outline of the steps:
as §1

Test [14] is described as follows: qHTS assay for cell viability of HEK293 cells (AID 743288). Note: % is set by controls: 0 for no effect and ±100 for the full control effect; nearly all actives have a fitted effect of over 50% in size. The conditions noted are these: ATP luminescence (CellTiter-Glo), 18 h; max response: stronger effect = lower value. A digest of the protocol: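 The Tox21 protocol used parental HEK293 cells treated for 18 h at 37 C with compounds delivered by pintool; ATP-coupled luminescence after 30 min at room temperature gave viability.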

The nature of test [15]: qHTS assay for cell viability of the p53RE-bla HCT-116 cell line (AID 743292). Note: % is set by controls: 0 for no effect and ±100 for the full control effect; nearly all actives have a fitted effect of over 55% in size. An outline of the steps:
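CellSensor p53RE-bla HCT-116 cells (4,000/well) pre-incubated 5 h at 37 C, then exposed to compounds in DMSO for 16 h at 37 C. Viability read as ATP content by CellTiter-Glo luminescence after 30 min at room temperature.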

Test [16] can be described thus: qHTS profiling for inhibitors of Plasmodium falciparum (3D7) proliferation (AID 743322).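 Note: infected erythrocytes exposed to compound for 72 h before lysis; 100% = DMSO vehicle wells and 0% = 0.29 µM artemisinin.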 The settings on record: P. falciparum 3D7 proliferation; at 28.7 µM (top of the series) unless noted. An outline of the steps: as §1
A short description of test [17]: qHTS profiling for inhibitors of Plasmodium falciparum (DD2) proliferation (AID 743323; call rule not given here). The settings on record: lower = more inhibition; at 28.7 µM (top of the series) unless noted. A digest of the protocol: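 Parasite proliferation measured via DNA-dye fluorescence, as uninfected erythrocytes lack DNA. Cultures at 0.3% parasitemia and 2.5% hematocrit incubated 72 h with compound; signal scaled between vehicle and 0.29 uM artemisinin wells.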

Several values for one entry are separate records, joined by “and”; a condition that tells them apart may be missing. Equal entries are not always repeated. Inconclusive results are not listed. A structure can be active in one record and inactive in another. Activity calls are given as the source filed them. Unless noted, calls come from the whole dose curve; as a rule, active = well fitted curve in the direction sought with a large enough effect; inconclusive = small, poorly fitted or top-dose-only effect, or another doubt; inactive = no such curve, though single readings can be large; an effect the other way counts as inactive or inconclusive.

Sequence of Hexokinase-4 (Homo sapiens) + Glucokinase regulatory protein (Homo sapiens) (P35557 whole entry, looked up): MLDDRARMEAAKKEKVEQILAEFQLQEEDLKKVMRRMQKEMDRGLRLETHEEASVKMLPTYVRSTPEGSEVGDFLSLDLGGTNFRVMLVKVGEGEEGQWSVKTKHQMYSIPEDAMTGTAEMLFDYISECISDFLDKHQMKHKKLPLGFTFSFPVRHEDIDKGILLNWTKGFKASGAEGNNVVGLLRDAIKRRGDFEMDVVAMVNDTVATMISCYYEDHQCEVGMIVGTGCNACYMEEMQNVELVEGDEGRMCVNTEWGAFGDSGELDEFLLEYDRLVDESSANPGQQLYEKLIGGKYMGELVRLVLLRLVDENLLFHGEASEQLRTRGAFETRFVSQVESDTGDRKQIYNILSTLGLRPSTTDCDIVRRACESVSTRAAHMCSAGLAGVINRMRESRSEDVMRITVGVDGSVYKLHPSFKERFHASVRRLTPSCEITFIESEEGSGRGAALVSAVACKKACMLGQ
Sequence of Hexokinase-4 (Homo sapiens) + Glucokinase regulatory protein (Homo sapiens) (Q14397 whole entry, looked up): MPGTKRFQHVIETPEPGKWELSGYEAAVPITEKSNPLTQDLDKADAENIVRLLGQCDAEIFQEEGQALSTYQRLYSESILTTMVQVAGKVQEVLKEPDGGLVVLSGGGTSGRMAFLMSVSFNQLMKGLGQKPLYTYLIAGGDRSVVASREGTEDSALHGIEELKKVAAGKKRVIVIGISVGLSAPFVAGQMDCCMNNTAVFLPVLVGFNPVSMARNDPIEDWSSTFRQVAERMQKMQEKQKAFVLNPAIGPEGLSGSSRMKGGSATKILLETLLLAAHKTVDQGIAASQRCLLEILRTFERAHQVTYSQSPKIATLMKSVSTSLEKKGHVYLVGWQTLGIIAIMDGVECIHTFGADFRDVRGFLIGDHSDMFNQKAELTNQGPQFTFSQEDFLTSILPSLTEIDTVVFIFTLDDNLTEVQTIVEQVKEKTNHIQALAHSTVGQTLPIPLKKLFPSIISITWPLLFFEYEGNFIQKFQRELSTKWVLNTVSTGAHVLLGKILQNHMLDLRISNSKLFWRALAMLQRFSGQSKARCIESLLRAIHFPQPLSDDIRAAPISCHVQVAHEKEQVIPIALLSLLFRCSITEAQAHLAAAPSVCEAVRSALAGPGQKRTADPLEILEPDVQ

Regarding `NNCCc1ccccc1`, the result in test [1] was inactive. In [2], the max response is -2.24% (inactive) and 11.6% (inactive). For the same compound, the parasite growth, % of DMSO control in test [3] turned out to be 88.8%. Also, the parasite growth remaining, % of DMSO control (lower = more inhibition) in [4] stood at 24.6%. Moreover, in test [5], the parasite growth, % of control (lower = inhibition) was determined as 79.6%. In addition, in [6], the cell viability, % of control (lower = more cytotoxic) stood at 133%. Moreover, the viability (% of control) in [7] was determined as 10.4%. For the same compound, the Potency entry is “inactive and 26.4 µM (active)” in test [8]; 8.33 µM (active) in test [10]; 20.9 µM (active) in test [11]; 9.35 µM (active) in test [12]. Besides, the Potency entry in [9] was “inactive”.

For the compound `Cc1ccc(N(CC2=NCCN2)c2cccc(O)c2)cc1`, in test [1], the outcome was inactive. In addition, in test [2], the max response was 9.03% (inactive). The same compound yielded a parasite growth, % of DMSO control in [3] of 69.6%. Besides, the parasite growth, % of control (lower = inhibition) in [5] came to 57%. The compound further had a growth, % of control in test [13] of 95.9%. For the same compound, the cell viability, % of control (lower = more cytotoxic) in test [6] was 80.5%. The viability (% of control) in test [7] worked out at 22.6%. Also, the Potency result in test [8], in [9], in test [10] and in [12] was “inactive” throughout. The Potency in [11] was 14.8 µM (active).

For `NC(=O)c1cnccn1`, the result in test [1] was inactive. Moreover, the max response in test [2] is -3.29% (inactive) and 14.5% (inactive); in test [14], 4.61% (inactive) and 0.671% (inactive). The Potency result in test [15], in [8], in test [9], in test [10], in test [11] and in test [12] was “inactive” in each case. Besides, in [3], the parasite growth, % of DMSO control is 97.3%. Besides, in [4], the parasite growth remaining, % of DMSO control (lower = more inhibition) is 94.9%. In test [5], the parasite growth, % of control (lower = inhibition) is 45.3%. The compound further registered a growth, % of control in [13] of 105%. In addition, the cell viability, % of control (lower = more cytotoxic) in test [6] stood at 146%. In [7], the viability (% of control) is 118%.

Regarding `O=C1CCc2cc(OCCCCc3nnnn3C3CCCCC3)ccc2N1`, the outcome in test [1] was inactive. Also, the max response in [2] was 16.8% (inactive) and 6.18% (inactive). This compound also yielded a parasite growth, % of DMSO control in [3] of 90.8%. Besides, the parasite growth remaining, % of DMSO control (lower = more inhibition) in test [4] was found to be 99.1%. Moreover, the parasite growth, % of control (lower = inhibition) in test [5] is 115%. Besides, in test [13], the growth, % of control was determined as 104%. The cell viability, % of control (lower = more cytotoxic) in test [6] turned out to be 137%. Further, the viability (% of control) in [7] amounted to 84.4%. The Potency result in [8], in [9], in test [10], in test [11] and in [12] was “inactive” throughout.

Regarding `OC(CN1CCC(Cc2ccc(F)cc2)CC1)c1ccc(Cl)cc1` (stereo unspecified), the outcome in test [1] was inactive. Further, the Potency in test [2] was 7.43 µM (active). For the same compound, in [16], the remaining parasite growth % (stronger effect = lower value) is 1.14% and 5.06%. Also, in test [17], the activity, percent of control is 1.06% and 4.92%. In [3], this compound registered a parasite growth, % of DMSO control of 9.22%. The parasite growth, % of control (lower = inhibition) in [5] amounted to 19.9%. The compound also gave a growth, % of control in [13] of 46.6%. Also, the cell viability, % of control (lower = more cytotoxic) in test [6] amounted to 156%. Moreover, the viability (% of control) in test [7] was 99.3%. Also, the Potency result in test [8], in test [9], in test [10], in test [11] and in test [12] was “inactive” each time.

Regarding `Cc1cnc(NC(=O)C2=C(O)c3ccccc3S(=O)(=O)N2C)s1`, the outcome in test [1] was inactive. Moreover, the max response in test [2] was 4.3% (inactive) and 13.2% (inactive) and 16.1% (inactive). In [3], the parasite growth, % of DMSO control worked out at 39%. Moreover, in test [5], the parasite growth, % of control (lower = inhibition) was determined as 61.9%. Further, the growth, % of control in test [13] was 78.1%. The cell viability, % of control (lower = more cytotoxic) in test [6] was found to be 60.9%. Further, the viability (% of control) in [7] turned out to be 96.3%. In addition, the Potency entry in test [8], in test [9], in test [10], in test [11] and in test [12] was “inactive” in each case.

Take `NC(N)=NC(=O)c1nc(Cl)c(N)nc1N`: the outcome in [1] was inactive. For the same compound, the max response in test [14] is -10.2% (inactive). In addition, the Potency entry in [15], in test [8], in [9], in test [10], in [11] and in test [12] was “inactive” in each case. Also, the cell viability, % of control (lower = more cytotoxic) in [6] was 12.8%. Further, the viability (% of control) in [7] was found to be 23.5%.

For the compound `CC(C)NCC(O)COc1ccc(COCCOC(C)C)cc1` (stereo unspecified), the outcome in test [1] was inactive. Besides, the max response in test [2] is 24.7% (inactive) and -10.9% (inactive) and -2.93% (inactive). In test [3], the parasite growth, % of DMSO control is 78.7%. Also, the parasite growth remaining, % of DMSO control (lower = more inhibition) in test [4] turned out to be 102%. Also, the parasite growth, % of control (lower = inhibition) in [5] was determined as 98%. In test [13], this compound showed a growth, % of control of 102%. Moreover, the cell viability, % of control (lower = more cytotoxic) in [6] turned out to be 123%. In test [7], the viability (% of control) came out at 113%. For the same compound, the Potency entry in [8], in [9], in test [10], in [11] and in test [12] was “inactive” each time.
